# Measurements: ChEMBL document CHEMBL4513143, “CO-ADD screening of University of Natural Resources and Life (Austria) compounds”
# Entries with a potency or affinity are not part of this list.
# Columns and labels:
# Klebsiella pneumoniae = conditions: Concentration 32 ug.mL-1; ASSAY_TEST Inhibition of Bacterial Growth; detection method Absorption (OD600); MEDIA CAMHB; plate type 384well; NBS; CORNING #3640; time 18 hr
# Candida albicans = conditions: 32 ug/mL
# Cryptococcus neoformans = conditions: Concentration 32 ug.mL-1; ASSAY_TEST Inhibition of Fungal Growth; detection method Resazurin; Absorption (OD600-OD570); plate type 384well; NBS; CORNING #3640
compound,measurement,setting,value
[N-]=[N+]=NC[C@H]1OC(O)[C@@H](O)[C@@H]1O (stereo partly drawn),Inhibition,Klebsiella pneumoniae,29.69%
same,Inhibition,Candida albicans,3.08%
same,Inhibition,Cryptococcus neoformans,-7.43%
